Where “and” joins values, the source holds several entries; their conditions need not be identical. Equal entries are not always repeated. Results filed as inconclusive are left out. Calls of active or inactive are those of the source. The call rests on the fitted dose curve; in most records, active means well fitted cell-killing curve with a large enough effect in the repeat runs; inconclusive means weak or mixed curves; inactive means flat fitted curve, though single readings scatter.
Experiment: qHTS assay for small molecule agonists of the antioxidant response element (ARE) signaling pathway measured by Nrf2-dependant transcriptional activity - cell viability counter screen (AID 720653)
Conditions: ARE-bla HepG2 viability, CellTiter-Glo ATP luminescence, 16 h; stronger effect = lower value
Source text: National Center for Advancing Translational Sciences [NCATS] NIH Chemical Genomics Center [NCGC] U.S. Environmental Protection Agency [EPA] National Institutes of Environmental Health Sciences [NIEHS] National Toxicology Program [NTP] Assay Overview: Oxidative stress has been implicated in the pathogenesis of a variety of diseases ranging from cancer to neurodegeneration. The antioxidant response element (ARE) signaling pathway plays an important role in the amelioration of oxidative stress. The CellSensor ARE-bla HepG2 cell line (Invitrogen) can be used for analyzing the Nrf2/antioxidant response signaling pathway. Nrf2 (NF-E2-related factor 2) and Nrf1 are transcription factors that bind to AREs and activate these genes. The CellSensor ARE-bla HepG2 cell line contains a beta-lactamase reporter gene under control of the Antioxidant Response Element (ARE) stably integrated into HepG2 cells. The activation of the report gene under culture conditions can be detected by fluorescence intensity. The cytotoxicity of the compounds against the ARE-bla HepG2 cell line was quantified by measuring the intracellular ATP content.
Assay Protocol Summary: ARE-bla HepG2 cells were dispensed at 2,000 cells/5 ul/well in 1536-well black wall/clear bottom plates using a Multidrop Combi (ThermoFisher Scientific, Waltham, MA) dispenser. After the assay plates were incubated at 37C/5% CO2 for 5 hrs, 23 nL of compounds dissolved in DMSO, positive controls or DMSO only was transferred to the assay plate by a pintool work station (Kalypsys, San Diego, CA). The plates were incubated at 37C/5% CO2 for 16 hrs. After 1 uL of LiveBLAzer B/G FRET substrate was added using a Flying Reagent Dispenser (FRD) (Aurora Discovery, San Diego, CA), the assay plates were incubated at room temperature for 2 hrs. The fluorescence intensity was measured by an Envision (PerkinElmer, Shelton, CT) plate reader. Cell viability using CellTiter Glo viability assay (Promega, Madison, WI) was also measured by adding 4 ul/well of CellTiter-Glo reagent into the same assay plate using a FRD. After 30 min incubation at room temperature, the luminescence intensity in the plates was measured using a ViewLux (PerkinElmer) plate reader.
On the % scale 0 is the no-effect control and ±100 the full control effect.

Row | SMILES | max response
1 | CCOc1cccc(N)c1 | -7.78% (inactive)
2 | C/C=C1\CC2C=CC1C2 (stereo not given) | -2.33% (inactive)
3 | Cc1cccc(C)c1 | 7.38% (inactive)
4 | O=C(O)CNC(=O)c1ccc([N+](=O)[O-])cc1 | 1.63% (inactive)
5 | CCOc1ccccc1N | 12.7% (inactive)
6 | CCCCC(CC)CO (stereo not given) | 7.9% (inactive)
7 | Cc1cccc(C(=O)O)c1 | -0.706% (inactive)
8 | Fc1ccccc1 | 8.77% (inactive)
9 | c1ccc2c(c1)ccc1ncccc12 | -7.13% (inactive)
10 | Cc1ccc(C)c(O)c1 | 0.808% (inactive)
11 | O=Cc1ccc(Cl)cc1 | 7.47% (inactive)
12 | CC(=O)Nc1ccc(N)cc1 | 2.9% (inactive)
13 | CNC(=O)N(c1ccccc1)c1ccccc1 | -11.7% (inactive)
14 | Cc1cc(C)cc(O)c1 | -0.981% (inactive)
15 | CC(=O)CCc1ccccc1 | 0.255% (inactive)
16 | Cc1ccc(Cl)cc1 | 4.9% (inactive)
17 | CCC(C)=O | -4.32% (inactive)
18 | C=C(C)C(=O)OCC(C)O (stereo not given) | 7.34% (inactive)
19 | Nc1cc([N+](=O)[O-])ccc1C(=O)O | -7.64% (inactive) and 3.66% (inactive)
20 | COC(=O)CC#N | -4.65% (inactive)

Row | SMILES | max response
21 | OC/C(Br)=C(\Br)CO | 1.49% (inactive)
22 | O=CNc1ccccc1 | -3.88% (inactive)
23 | N#CC1(O)CCCCC1 | 5.72% (inactive)
24 | c1ccsc1 | 9% (inactive)
25 | NC(=S)NNC(N)=S | 1.26% (inactive) and -5.12% (inactive)
26 | C[C@@H]1O[C@@H](O[C@@H]2[C@@H](O)[C@H](OCCc3ccc(O)c(O)c3)O[C@H](CO[C@@H]3O[C@H](CO)[C@@H](O)[C@H](O)[C@H]3O)[C@H]2OC(=O)/C=C/c2ccc(O)c(O)c2)[C@H](O)[C@H](O)[C@H]1O | -6.98% (inactive)
27 | Nc1ccccc1[N+](=O)[O-] | -18.4% (inactive)
28 | O=C(O)c1ccc(Cl)c(Cl)c1 | -1.66% (inactive)
29 | NC(=O)NC(N)=O | -4.93% (inactive)
30 | Nc1nc2ccccc2[nH]1 | -4.79% (inactive)
31 | CC(=O)c1nccs1 | 25.7% (inactive)
32 | CC(C)CO | -4.27% (inactive)
33 | O=C(O)CCSSCCC(=O)O | 0.366% (inactive)
34 | O=C1OC(=O)c2c(Cl)c(Cl)c(Cl)c(Cl)c21 | 1.45% (inactive) and 13.5% (inactive)
35 | [O-]/[N+](=N\O)c1ccccc1 | -5.46% (inactive)
36 | CCOc1ccc(NC(C)=O)cc1N | -8.42% (inactive)
37 | CC/C=C/C#N | 1.63% (inactive)
38 | CCC(O)C(C)(C)C (stereo not given) | -4.91% (inactive)
39 | Nc1ccc(F)cc1F | -3.09% (inactive)
40 | COC(=O)c1ccccc1 | 3.39% (inactive)
